Reference: PubChem BioAssay AID624255 (Broad Institute, 2012)
Screen size: about 77,000 compounds; about 4,600 (6%) were called active. Inconclusive results (about 1%) are left out. This is one part of a sample in which actives are shown more often than they occur.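 The calls were made as follows: active = mean inhibition above about 93%, with at least 55% of replicates each passing it (limit read from the data, passing the limit was not always enough); inconclusive = only one of those two conditions holds; inactive = neither condition holds.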

Assay: growth inhibition of T. cruzi in host fibroblasts – cell-based, beta-gal Tulahuen parasites, NIH3T3 host, luminescence, primary screen (AID 624255)
Conditions: T. cruzi beta-gal in NIH3T3, GalScreen luminescence, 90 h; at 8.34 µM; hits give high values

Row | SMILES | inhibition
1 | O=C(Nc1ccccc1)N1CCCCN2[C@H](CO)[C@@H](c3ccc(C#Cc4ccccn4)cc3)[C@H]2C1 | 108% (active)
2 | Cc1ccc(S(=O)(=O)N(C)C[C@H]2OCCCC[C@H](C)Oc3ccc(NC(=O)Cc4ccccc4)cc3C(=O)N([C@@H](C)CO)C[C@@H]2C)cc1 | 110% (active)
3 | C[C@@H]1CCCCO[C@@H](CN(C)S(=O)(=O)c2ccc(F)cc2)[C@@H](C)CN([C@@H](C)CO)C(=O)c2cc(NC(=O)Nc3ccc4c(c3)OCO4)ccc2O1 | 23.6% (inactive)
4 | C[C@H](O)C#Cc1ccc2c(c1)O[C@H](CN(C)C(=O)C1CCCCC1)[C@@H](C)CN([C@H](C)CO)S2(=O)=O | 60.6% (inactive)
5 | C[C@@H]1CN([C@H](C)CO)C(=O)c2cc(NC(=O)Nc3ccc4c(c3)OCO4)ccc2O[C@H]1CN(C)Cc1ccc(-c2ccccc2)cc1 | 70.1% (inactive)
6 | C[C@@H]1CCCCO[C@H](CN(C)C(=O)Nc2cccc3ccccc23)[C@@H](C)CN([C@H](C)CO)C(=O)c2cc(NS(=O)(=O)c3cccs3)ccc2O1 | 87.5% (inactive)
7 | CCCC#Cc1ccc([C@H]2[C@H](CO)N3CCCCN(S(=O)(=O)CC)C[C@@H]23)cc1 | 47.8% (inactive)
8 | C[C@@H](O)C#Cc1ccc([C@@H]2[C@H](CO)N3CCCCN(S(=O)(=O)c4ccccc4)C[C@@H]23)cc1 | 107% (active)
9 | COc1ccc(NC(=O)N[C@H]2C=C[C@H](CC(=O)NCc3ccccn3)O[C@H]2CO)cc1 | -16.1% (inactive)
10 | C[C@@H]1CN([C@@H](C)CO)C(=O)c2cc(NC(=O)Nc3ccc4c(c3)OCO4)ccc2O[C@@H](C)CCCCO[C@@H]1CN(C)Cc1ccccc1 | 41.8% (inactive)
11 | O=C(Cc1ccccn1)NCC[C@H]1CC[C@H](NC(=O)Nc2ccc(F)cc2)[C@@H](CO)O1 | 10.8% (inactive)
12 | C[C@@H]1CN([C@@H](C)CO)C(=O)c2cc(NC(=O)Nc3cccc4ccccc34)ccc2O[C@@H](C)CCCCO[C@H]1CN(C)Cc1ccccc1 | 112% (active)
13 | COc1cccc(S(=O)(=O)N[C@H]2CC[C@@H](CCN)O[C@H]2CO)c1 | 59% (inactive)
14 | O=S(=O)(N[C@@H]1CC[C@H](CCn2cc(-c3ccccc3F)nn2)O[C@H]1CO)c1ccc(F)cc1 | 41.8% (inactive)
15 | C[C@H]1CN([C@@H](C)CO)S(=O)(=O)c2ccc(C#Cc3ccccc3)cc2O[C@H]1CN(C)S(=O)(=O)c1cn(C)cn1 | 27.9% (inactive)
16 | CC=Cc1ccc2n(c1=O)C[C@@H]1[C@@H](CO)[C@H](C(=O)N[C@@H](C)c3ccccc3)[C@H]2N1Cc1ccncc1 (mixture of isomers) | 25.6% (inactive)
17 | COc1ccc(S(=O)(=O)N(C)C[C@H]2Oc3ccc(NC(=O)Nc4ccccc4)cc3CC(=O)N([C@H](C)CO)C[C@@H]2C)cc1 | -16.8% (inactive)
18 | CNC[C@H]1Oc2cc(C#Cc3ccccn3)ccc2S(=O)(=O)N([C@H](C)CO)C[C@@H]1C | 92.5% (inactive)
19 | C[C@H]1CN([C@@H](C)CO)C(=O)c2cc(C#Cc3ccccc3F)cnc2O[C@H]1CN(C)C | 87.2% (inactive)

Row | SMILES | inhibition
20 | O=C(C1CCC1)N1CCCCN2[C@H](CO)[C@H](c3ccc(-c4ccncc4)cc3)[C@@H]2C1 | 99.7% (active)
21 | CN(C)C(=O)c1ccc(-c2ccc([C@H]3[C@H](CO)N4CCCCN(S(C)(=O)=O)C[C@@H]34)cc2)cc1 | 83.3% (inactive)
22 | Cc1cccc(S(=O)(=O)N2C[C@H]3[C@@H](c4ccccc42)[C@H](CO)N3Cc2ccc3c(c2)OCO3)c1 | 72.7% (inactive)
23 | CN1c2ccc(Br)cc2[C@H]2[C@H](CCN2S(=O)(=O)c2ccccc2)[C@@H]1CO | 95.5% (inactive)
24 | CN1c2ccc(-c3ccccc3)cc2[C@@H]2[C@@H](CCN2C(=O)c2ccccc2F)[C@@H]1CO | 83.7% (inactive)
25 | COc1cccc(S(=O)(=O)N2C[C@H](O)COC[C@H]3O[C@@H](CC(=O)N4CCN(c5ccccc5)CC4)CC[C@@H]32)c1 | 12.2% (inactive)
26 | C[C@@H]1CN([C@H](C)CO)C(=O)c2cc(C#CC3CCCC3)cnc2O[C@H]1CN(C)C(=O)C1CC1 | 32.3% (inactive)
27 | CCN1[C@@H]2c3ccc(C4=CCCC4)c(=O)n3C[C@@H]2[C@@H](CO)[C@@H]1C(=O)NCc1ccccn1 | 26.1% (inactive)
28 | CCCC#Cc1ccc([C@@H]2[C@@H](C#N)N(C(=O)C3CCC3)[C@H]2CO)cc1 | 92.4% (inactive)
29 | CNC[C@H]1OCCCC[C@H](C)Oc2ccc(NC(=O)Nc3c(C)noc3C)cc2C(=O)N([C@H](C)CO)C[C@H]1C | 104% (active)
30 | C[C@@H]1CCCCO[C@H](CN(C)CC2CCCCC2)[C@H](C)CN([C@H](C)CO)C(=O)c2cc(NC(=O)Nc3ccc(F)cc3)ccc2O1 | 71.7% (inactive)
31 | O=C(C[C@H]1CC[C@H]2[C@@H](COC[C@H](O)CN2S(=O)(=O)c2cccc(Cl)c2)O1)Nc1ccccc1 | 11.3% (inactive)
32 | CC(C)C#Cc1ccc([C@H]2[C@H](CO)N3CCCCN(C(=O)NC(C)C)C[C@@H]23)cc1 | 104% (active)
33 | C[C@@H]1CCCCO[C@H](CN(C)C(=O)Nc2ccc(C(F)(F)F)cc2)[C@H](C)CN([C@H](C)CO)C(=O)c2cc(NC(=O)Nc3ccc(C(F)(F)F)cc3)ccc2O1 | 120% (active)
34 | CNC(=O)C[C@@H]1CC[C@H]2[C@@H](COc3ccc(NC(=O)NCc4ccccc4)cc3C(=O)N2C)O1 | -25% (inactive)
35 | COc1cccc(S(=O)(=O)N[C@H]2CC[C@@H](CC(=O)NCc3ccc(F)cc3)O[C@@H]2CO)c1 | 47.6% (inactive)
36 | C[C@H](CO)N1C[C@H](C)[C@@H](CN(C)C(=O)Nc2ccc3c(c2)OCO3)OCCCC[C@H](C)Oc2ccc(NC(=O)Nc3ccc4c(c3)OCO4)cc2C1=O | 66.3% (inactive)
37 | COc1cccc(-c2ccc3n(c2=O)C[C@@H]2[C@@H](CO)[C@H](C(=O)N4CCCCC4)N[C@H]32)c1 | 13.4% (inactive)
38 | C[C@@H]1CN([C@H](C)CO)C(=O)c2cc(NS(=O)(=O)c3ccccc3)ccc2O[C@@H](C)CCCCO[C@@H]1CN(C)C(=O)CCC(F)(F)F | -2.2% (inactive)

Row | SMILES | inhibition
39 | O=C(C1CCC1)N1C[C@@H]2[C@H](c3ccccc31)[C@H](CO)N2C(=O)c1ccccc1 | 11.8% (inactive)
40 | C[C@@H]1CN([C@@H](C)CO)C(=O)c2cc(C#CC3CC3)cnc2O[C@@H]1CN(C)C(=O)Cc1ccccn1 | 51.4% (inactive)
41 | O=C(Nc1ccc2c(c1)[C@@H]1C[C@H](CC(=O)N3CCOCC3)O[C@@H](CO)[C@@H]1O2)c1ccc2c(c1)OCO2 | 103% (active)
42 | COc1ccc(CN(C)C[C@@H]2Oc3ccc(NC(=O)Nc4cccc5ccccc45)cc3C(=O)N([C@H](C)CO)C[C@H]2C)cc1 | 74.4% (inactive)
43 | COc1cccc(S(=O)(=O)N2CCCCN3[C@H](C2)[C@@H](c2ccc(C4=CCCCC4)cc2)[C@@H]3CO)c1 | 51.4% (inactive)
44 | COc1ccc(NC(=O)N2C[C@H](O)COC[C@H]3O[C@@H](CC(=O)N4CCN(C)CC4)CC[C@@H]32)cc1 | 7.94% (inactive)
45 | COc1cccc(NC(=O)N2CC[C@@H]3[C@@H](CO)N(C)c4ccc(-c5cccc(F)c5)cc4[C@@H]32)c1 | 30.5% (inactive)
46 | C[C@H](CO)N1C[C@H](C)[C@@H](CN(C)S(=O)(=O)c2ccccc2)Oc2ncc(C#Cc3ccccc3F)cc2C1=O | 120% (active)
47 | Cc1noc(C)c1NC(=O)N(C)C[C@H]1OCCCC[C@H](C)Oc2ccc(NC(=O)Nc3ccc4c(c3)OCO4)cc2C(=O)N([C@H](C)CO)C[C@@H]1C | 17.1% (inactive)
48 | COc1ccc(NC(=O)Nc2ccc3c(c2)C(=O)N([C@H](C)CO)C[C@H](C)[C@H](CN(C)S(=O)(=O)c2ccc(Cl)cc2)OCCCC[C@H](C)O3)cc1 | 115% (active)
49 | COc1ccc(C#Cc2cnc3c(c2)C(=O)N([C@H](C)CO)C[C@H](C)[C@H](CN(C)S(=O)(=O)c2ccc(F)cc2)O3)cc1OC | 104% (inactive)
50 | C/C=C/c1ccc2c(c1)O[C@@H](CN(C)C(=O)c1ccccn1)[C@H](C)CN([C@@H](C)CO)S2(=O)=O | 11.4% (inactive)
51 | C[C@@H]1CN([C@@H](C)CO)S(=O)(=O)c2ccc(C#CC3CCCC3)cc2O[C@H]1CN(C)S(C)(=O)=O | -41.8% (inactive)
52 | COCCNC[C@@H]1[C@H](c2ccccc2)[C@H](CO)N1c1nc(C)c(C)s1 | 100% (active)
53 | COc1ccc(-c2ccc3c(c2)[C@H]2[C@H](CCN2S(=O)(=O)c2ccccc2F)[C@H](CO)N3)cc1 | 14.9% (inactive)
54 | CN1c2ccc(-c3ccc(F)cc3)cc2[C@@H]2[C@@H](CCN2S(=O)(=O)c2ccc(F)cc2)[C@@H]1CO | 90.2% (inactive)
55 | C[C@H]1CCCCO[C@@H](CN(C)Cc2ccc(C(F)(F)F)cc2)[C@@H](C)CN([C@@H](C)CO)C(=O)c2cc(NC(=O)Nc3ccccc3)ccc2O1 | 73.3% (inactive)
56 | C[C@H]1CN([C@@H](C)CO)S(=O)(=O)c2ccc(C#CCN(C)C)cc2O[C@H]1CN(C)C(=O)CN(C)C | -25.5% (inactive)
57 | Cc1cccc(S(=O)(=O)N2C[C@@H](O)COC[C@H]3O[C@H](CC(=O)Nc4ccc(-c5ccccc5)cc4)CC[C@@H]32)c1 | 94.5% (inactive)
